Tau fil binding: qHTS Assay for Tau Filament Binding | Potency, µM (series often up to 57.1 µM), for the others: at the top dose activity change, negative = inhibition | Microtubule-associated protein tau (Homo sapiens), P10636 | recombinant tau filaments, thioflavin S fluorescence, 15 h; filaments grown with octadecylsulfate alongside compound | AID 596, 2007 | actives 2% (n = 71,000);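 note: potency is the fitted concentration of half-maximal effect; % is set by controls: 0 for no effect and ±100 for the full control effect; actives lower thioflavin S fluorescence by blocking filaments or displacing dye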
Target sequence (P10636 whole entry, looked up): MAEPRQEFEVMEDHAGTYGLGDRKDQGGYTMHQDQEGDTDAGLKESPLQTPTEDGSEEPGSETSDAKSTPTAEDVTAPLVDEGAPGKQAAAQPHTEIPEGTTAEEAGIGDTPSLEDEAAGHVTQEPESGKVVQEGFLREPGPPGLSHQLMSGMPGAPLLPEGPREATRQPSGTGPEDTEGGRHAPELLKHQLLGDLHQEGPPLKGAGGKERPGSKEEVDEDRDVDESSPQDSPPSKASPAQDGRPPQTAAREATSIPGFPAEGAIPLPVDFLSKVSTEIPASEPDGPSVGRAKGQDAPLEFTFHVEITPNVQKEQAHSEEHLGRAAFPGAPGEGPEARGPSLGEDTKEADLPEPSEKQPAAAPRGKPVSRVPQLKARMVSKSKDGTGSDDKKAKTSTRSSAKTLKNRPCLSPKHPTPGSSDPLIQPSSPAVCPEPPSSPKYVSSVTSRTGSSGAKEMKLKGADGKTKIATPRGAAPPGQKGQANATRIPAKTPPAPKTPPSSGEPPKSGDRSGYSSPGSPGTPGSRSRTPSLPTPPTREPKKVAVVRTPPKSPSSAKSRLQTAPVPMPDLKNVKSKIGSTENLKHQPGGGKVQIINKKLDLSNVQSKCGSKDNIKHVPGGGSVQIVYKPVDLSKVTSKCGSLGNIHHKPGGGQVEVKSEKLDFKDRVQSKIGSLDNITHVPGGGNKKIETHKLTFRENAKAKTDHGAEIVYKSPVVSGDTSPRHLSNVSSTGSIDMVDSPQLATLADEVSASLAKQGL
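His-tagged recombinant human tau (exons 2, 3 and 10 included), 1 uM, was induced to fibrillize by 30 uM sodium octadecylsulfate with compound present. After 15 h at 37 C, thioflavine S fluorescence (ex 450, em 510 nm) was read.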
Hsp90 Hop PPI: qHTS Assay for Disrupters of an Hsp90 Co-Chaperone Interaction. Potency, µM (top dose mostly 57 µM), without a hit: at the highest dose activity change, negative = inhibition. AlphaScreen TPR2A-His6 binding biotin-Hsp90 C-terminal peptide. actives 0.44% (n = 71,000); active = well fitted curve in either direction with a large enough effect; inconclusive = small, poorly fitted or top-dose-only effect, or another doubt; note: potency is the fitted concentration of half-maximal effect; % is set by controls: 0 for no effect and ±100 for the full control effect
ALOX15 inhib: qHTS Assay for Inhibitors of 15-hLO (15-human lipoxygenase) | Polyunsaturated fatty acid lipoxygenase ALOX15 (Homo sapiens), P16050 | purified 15hLO-1, xylenol orange hydroperoxide absorbance | Potency, µM (top dose mostly 57.1 µM), for inactives: top-dose activity change, negative = inhibition, most hits filed as inhibitors | actives 1.4% (n = 74,000); note: potency is the fitted concentration of half-maximal effect; % is set by controls: 0 for no effect and ±100 for the full control effect; nearly all actives have a fitted effect of over 55% in size
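Inhibition is scored from a chromogenic endpoint. After 15 min enzyme-compound contact, arachidonic acid (50 uM final) reacts 6 min with 40 nM 15hLO-1 at room temperature, then Fe-XO reagent is added for 30 min and absorbance ratio recorded.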
DNA Pol III inh: qHTS Assay for Inhibitors of DNA Polymerase III Holoenzyme System; reconstituted DNA polymerase III holoenzyme replication, biochemical; Potency, µM (titrated, usually from 57.1 µM), without a hit: at the top dose activity change, negative = inhibition; actives 0.25% (n = 71,000); AID 603, 2007; note: potency is the fitted concentration of half-maximal effect; % is set by controls: 0 for no effect and ±100 for the full control effect
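Reconstituted *E. coli* holoenzyme (0.35 nM Pol III, 1 nM beta, 154 nM SSB, 2 nM primase) was preincubated with compound for 15 min at RT. Synthesis on 1.4 nM ssM13Gori ran 35 min, then was stopped with PicoGreen/EDTA and read as dsDNA fluorescence.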
YjeE inh: qHTS Assay for Inhibitors of YjeE | tRNA threonylcarbamoyladenosine biosynthesis protein TsaE (Escherichia coli (strain … | AID 605, 2007 | actives 0.05% (n = 71,000) | Potency, µM | purified YjeE enzyme, qHTS inhibition assay
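Fluorescence polarization of a BODIPY Texas Red–ADP probe (2 uM) bound to purified YjeE (10 uM) was read after 15 min room-temperature incubation with compounds. Loss of polarization marks inhibitors; ADP serves as titrated control.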
* = called active by the depositor; i = inactive; ? = inconclusive; . = not tested or not shown; ! = a repeat was not active; [ ] = dose if it differs, or a comment. Sampled rows, rich in hits. Any-hit rate of the full collection: about 3.3%. Unless noted, calls come from the whole dose curve; as a rule, active = well fitted curve in the direction sought with a large enough effect; inconclusive = small, poorly fitted or top-dose-only effect, or another doubt; inactive = no such curve, though single readings can be large; an effect the other way counts as inactive or inconclusive.

SMILES	Tau fil binding	Hsp90 Hop PPI	ALOX15 inhib	DNA Pol III inh	YjeE inh
COc1ccc(-c2coc3ccc(O[C@@H]4O[C@@H](COC(C)=O)[C@@H](OC(C)=O)[C@@H](OC(C)=O)[C@H]4OC(C)=O)c(OC(C)=O)c3c2=O)cc1	?	-5%	.	-5%	i
O=[N+]([O-])c1cc(Cc2cc([N+](=O)[O-])c3cccnc3c2O)c(O)c2ncccc12	-28%[11.4 µM]	1.6µM*	0%[11.4 µM]	-27%[11.4 µM]	i
COc1cccc(NC2CC(=O)N(CCc3ccccc3)C2=O)c1 (stereo not drawn)	-6%	3%	5%	-3%	i
N#Cc1sc2nc(-c3ccccc3)cc(-c3ccco3)c2c1N	2.5µM*	-18%	4µM*	-2%	i
COC(=O)N1[C@H](C)C=C[C@]1(Cc1ccccc1)C(=O)NCc1ccccn1	2%	-3%	?	6%	i
COc1ccc(N=c2oc3c(OC)cccc3cc2C(=O)NCc2ccco2)c(OC)c1	1.3µM*	-7%	-9%	-2%	i
CNC1=C(Br)C(=O)c2ccncc2C1=O	16µM*	?	-15%	-13%	i
CC1(C)OC[C@@H]2O[C@H](n3cnc4c(N)nc(Cl)nc43)[C@@H](OS(C)(=O)=O)[C@@H]2O1	1%[11.4 µM]	0%[11 µM]	4%[11.4 µM]	-6%[11.4 µM]	i
O=C(CN1CCOc2ccccc21)NC1CCN(Cc2ccccc2)CC1	13µM*	-15%	-6%	-6%	i
CCOC(=O)c1sc2nc(N3CCOCC3)c3c(c2c1N)CC(C)(C)N(C)C3	13µM*	-5%	-10%	-6%	i
COc1cc(C)cc(OC)c1/C=C\C(=O)O	-10%[11.4 µM]	-1%[11 µM]	-5%[11.4 µM]	-6%[11.4 µM]	i
COc1ccc(Cl)cc1N=Nc1ncc[nH]1	40µM*	-9%	-15%[25.6 µM]	-14%	i
CCOC(=O)N1CCN(c2nc3ccccc3nc2C(C#N)C(=O)NCCc2ccccc2)CC1 (stereo not drawn)	4µM*	1%	-11%	3%	i
CC(=O)Nc1cc(-c2ccccc2)ccc1O	14%	-4%	-7%	0%	i
O=C(/C=C\Nc1ccccn1)c1ccccc1	26%	3%	-14%	3%	i
COc1ccc(C2C(C#N)=C(N)Oc3cc(O)ccc32)cc1OC (stereo not drawn)	143%	-3%	10µM*	1%	i
COc1ccc(OC)c(S(=O)(=O)n2ccnc2)c1	-8%	-1%	1%	-6%	i
Cc1ccc(C)c(C(=O)c2c(C)nc3sccn23)c1	-8%	1%	16µM*	-5%	i
Cn1c2c(c3ccccc31)CC/C2=N\O	4%	-8%	25µM*	-4%	i
Fc1ccc(Nc2ccnc(-c3ccoc3)n2)cc1	13µM*	-23%	?	-17%	i
Cc1ccc(C2C3=C(CC(C)(C)CC3=O)Nc3[nH]c(=S)[nH]c(=O)c32)cc1 (stereo not drawn)	8%	-12%	20µM*	6%	i
COc1cc(-n2nc(C)c3c2OC(N)=C(C#N)C3c2ccccc2)c(Cl)c(Br)c1O (stereo not drawn)	25µM*	-24%	-14%	-2%	i
CCN(CC)CC[n+]1ccc2c(C)c3[nH]c4ccc(O)cc4c3c(C)c2c1	4µM*	?	?	1.3µM*	i
Oc1ccc2[nH]ccc2c1	20µM*	-5%	?	-2%	i
COc1ccc(CC(NC(C)=O)C(=O)NC2CCN(c3nc(C)cc(C)c3C#N)CC2)c(OC)c1 (stereo not drawn)	14%	1%	25µM*	?	i
SMILES	Tau fil binding	Hsp90 Hop PPI	ALOX15 inhib	DNA Pol III inh	YjeE inh
CC(=O)OCCC(C)CCC=C(C)C (stereo not drawn)	.	.	10µM*	.	.
O=C(/C=C/Nc1cccc(O)c1)c1ccccc1	-5%	?	13µM*	-4%	i
C#CCCCO/N=C1/C[C@@H](O)[C@@H](O)[C@@H]2[C@@H]3C(=O)N(Cc4ccc5c(c4)OCO5)C(=O)[C@H]3CC[C@H]12	.	.	-1%[11.4 µM]	.	.
c1ccc(-c2nnc3sc(-c4csc5c4CCCC5)nn23)cc1	217%	-4%	16µM*	-8%	i
O=C(Nc1cnn(Cc2ccc(F)cc2)c1)c1cc(-c2ccc(Br)cc2)on1	82%	-3%	-15%	5%	i
NC(N)=NC(N)=Nc1ccccc1 (tested in a mixture with another compound)	2%[11.4 µM]	-3%[11 µM]	-20%[11.4 µM]	-6%[11.4 µM]	i
Cn1c(=O)c(-c2cc(F)cc(F)c2)nc2cnc(N3CCNCC3)nc21	5µM*	2%	2%	-3%	i
Nc1cc(-c2ccncc2)c[nH]c1=O	3%[25.6 µM]	-11%[26 µM]	13µM*	-6%[25.6 µM]	i
Cc1ccc(C)c(NS(=O)(=O)c2c(C)ccc3nsnc23)c1	13µM*	-7%	-10%	-2%	i
CSc1nc(N)c2ncn([C@H]3O[C@H](COP(=O)(O)OP(=O)(O)O)[C@@H](O)[C@@H]3O)c2n1	?	-4%	-3%[25.6 µM]	-3%	50µM*
COc1ccccc1CNc1ncnc2ccc(-c3cccc(NS(C)(=O)=O)c3)cc12	38%	-14%	6%	-2%	i
NCOC(=O)Cc1ccc(Br)cc1	3%[11.4 µM]	2%[11 µM]	8%[11.4 µM]	6%[11.4 µM]	i
CC(=O)c1sc2ccccc2c1OC(=O)c1ccco1	8%	-1%	-3%	-7%	i
O=C1CC(/C=C/c2ccco2)=Nc2ccccc2N1	260%	?	5µM*	?	i
OCC1OC(/C=C\c2ccccc2)C=CC1Oc1ccc2c(c1)OCO2 (stereo not drawn)	.	.	-6%[11.4 µM]	.	.
COC1=Cc2c(ccc3ccc(=O)oc23)OC1(C)C	-2%	6%	32µM*	-4%	i
Cc1cccn2c(=O)c(C=Nc3ccccc3)c(NCc3ccco3)nc12	-25%	4%	2%	-7%	i
COC(=O)C/C=C\[C@@H](C)[C@@H](/C=N\OC[C@@H]1O[C@H](c2ccccc2)C=C[C@@H]1Oc1ccc(OC)cc1)NS(=O)(=O)c1ccc(C)cc1	.	.	2%[11.4 µM]	.	.
O=C1C[C@@H](O)[C@@H](O)[C@H]2[C@@H]3C(=O)N(c4cccc(Oc5ccccc5)c4)C(=O)[C@@H]3CC[C@H]12	.	.	2%[11.4 µM]	.	.

High-throughput results (PubChem)
